TGFb SMAD3 inh: inhibitors of TGF-b signaling. Potency, µM (highest dose often 46.1 µM), inactives show top-dose activity, negative = inhibition, most hits filed as inhibitors. HepG2 CAGA-GFP TGF-b/SMAD3 reporter, GFP fluorescence, 18 h; TGF-beta stimulated, 500 pg/mL final. 410,000 compounds, 1.2% hits. AID 588855; further: potency means the concentration at half of the fitted maximal effect; on the % scale 0 is the no-effect control and ±100 the full control effect; nearly all actives have a fitted effect of over 65% in size
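Cell-based qHTS in HEPG2 carrying a CAGA-GFP Smad reporter; compounds added before 500 pg/mL final TGF-beta, 18 h incubation at 37 degrees C, GFP fluorescence quantified per cell by imaging cytometry.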
ATXN viability: cell viability loss in ATXN counter-screen; S2 cells (HEK-293 line with an ATXN2-luciferase reporter) viability, CellTiter-Fluor protease fluorescence, 24 h; Potency, µM (series often up to 56.7 µM), most hits filed as cytotoxic; 400,000 compounds, 0.49% hits; AID 651635; further: potency means the concentration at half of the fitted maximal effect; nearly all actives have a fitted effect of over 40% in size
ATXN2 expr inh: ATXN2 expression inhibition. Potency, µM (highest dose often 57 µM), inactives show at the highest dose activity change, negative = inhibition, hits mostly inhibitors. AID 1745845. 360,000 compounds, 0.72% hits. HEK-293 ATXN2-luciferase reporter, luminescence, 24 h; further: potency means the concentration at half of the fitted maximal effect; on the % scale 0 is the no-effect control and ±100 the full control effect; nearly all actives have a fitted effect of over 55% in size
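ATXN2-luciferase reporter cells (luciferase flanked by upstream and downstream ATXN2 gene portions) were treated 24 h at 37 °C with compounds at up to 57 uM. SteadyGlo luminescence gave expression; GF-AFC fluorescence gave viability.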
LDHA block: inhibitors of human lactate dehydrogenase A; P00338; purified LDHA, NADH/diaphorase-resazurin fluorescence; stronger effect = lower value; activity change, % (values are at about 110 or 230 µM); 480,000 compounds, 0.15% hits; in the data active means activity change below about -30%; inconclusive means mostly about -25% to -30%;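 further: plate controls were DMSO wells for no effect and wells without enzyme for full effect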
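Enzyme activity of human lactate dehydrogenase 5 (2 nM; 0.06 mM NADH, 0.2 mM pyruvate, 5 min, RT) is measured via a resazurin/diaphorase fluorescence readout of residual NADH.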
IDH1 R132H inh: human IDH1 R132H inhibition; O75874; IDH1-R132H enzyme, NADPH consumption, diaphorase/resazurin fluorescence; Potency, µM (doses to about 76.6 µM), inactives show at the top dose activity change, negative = inhibition, hits mostly inhibitors; 390,000 compounds, 0.093% hits; AID 602179; further: potency means the concentration at half of the fitted maximal effect; on the % scale 0 is the no-effect control and ±100 the full control effect; nearly all actives have a fitted effect of over 65% in size
Target sequence (O75874 whole entry R132H, stated change not applied): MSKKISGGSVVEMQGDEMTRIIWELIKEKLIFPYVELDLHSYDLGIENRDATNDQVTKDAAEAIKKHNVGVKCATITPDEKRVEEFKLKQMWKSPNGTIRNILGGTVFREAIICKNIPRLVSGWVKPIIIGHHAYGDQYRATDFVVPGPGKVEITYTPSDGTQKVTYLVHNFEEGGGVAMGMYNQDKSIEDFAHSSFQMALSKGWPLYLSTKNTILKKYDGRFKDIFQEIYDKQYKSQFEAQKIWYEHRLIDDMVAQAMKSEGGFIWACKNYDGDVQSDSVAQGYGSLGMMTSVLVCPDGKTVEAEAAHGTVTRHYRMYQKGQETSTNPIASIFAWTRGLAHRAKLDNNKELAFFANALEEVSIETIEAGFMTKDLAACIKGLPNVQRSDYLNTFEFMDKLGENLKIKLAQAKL
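IDH1-R132H (0.5 ug/mL dispensed) in pH 7.5 Tris buffer was preincubated 30 min with compound, then given a substrate mix of 0.016 mM NADPH and 2 mM alpha-KG for 80 min at room temperature; remaining NADPH was read by diaphorase/resazurin fluorescence.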
HepG2 tox-1: counter-screen for TGF-b inhibitors: cytotoxicity in HepG2 cells; HepG2 CAGA-GFP viability, ATP luminescence, 18 h; Potency, µM (titrated, usually from 46.1 µM), inactives show top-dose activity change, negative = cytotoxicity, usual class: cytotoxic; 410,000 compounds, 0.76% hits; further: potency means the concentration at half of the fitted maximal effect
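HepG2 CAGA-GFP cells (1000/well, DMEM with 1% FBS) received compound, then TGF-beta at 500 pg/mL final, and were incubated 18 hours at 37 degrees C. Viability was read by CellTiter-Glo luminescence. Media-only wells were set as complete cell-killing and DMSO as no toxicity.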
TGFb CAGA inh: confirmation of TGF-b signaling inhibitors in HepG2 reporter cells; shares compounds with TGFb SMAD3 inh; HepG2 CAGA-GFP TGF-b reporter, GFP fluorescence, 18 h; cells stimulated with TGF-beta, 500 pg/mL; Potency, µM (top dose mostly 46.1 µM), for the others: at the top dose activity, negative = inhibition, hits mostly inhibitors; 1,600 compounds, 63% hits; AID 720534; further: potency means the concentration at half of the fitted maximal effect; on the % scale 0 is the no-effect control and ±100 the full control effect; nearly all actives have a fitted effect of over 65% in size
HepG2 tox-2: HepG2 cytotoxicity, TGF-b inhibitor counterscreen; HepG2 CAGA-GFP viability, ATP luminescence, 18 h; cells stimulated with TGF-beta, 500 pg/mL; 1,600 compounds, 27% hits; Potency, µM (series often up to 46.1 µM), for the others: at the top dose activity, negative = cytotoxicity, most hits filed as inhibitors; shares compounds with TGFb SMAD3 inh; further: potency means the concentration at half of the fitted maximal effect; on the % scale 0 is the no-effect control and ±100 the full control effect; nearly all actives have a fitted effect of over 70% in size
TGFb CCL64 inh: orthogonal confirmation of TGF-b inhibitors in CCL64 cells | CCL64 CAGA-GFP reporter, TGF-b stimulated, GFP fluorescence, 18 h | Potency, µM (series often up to 46.1 µM), for the others: at the highest dose activity, negative = inhibition, usual class: inhibitors | 1,600 compounds, 41% hits | shares compounds with TGFb SMAD3 inh; further: potency means the concentration at half of the fitted maximal effect; nearly all actives have a fitted effect of over 65% in size
TGFb COP inh: TGF-b inhibition validated with COP promoter | shares compounds with TGFb SMAD3 inh | HepG2 COP-GFP TGF-b reporter, GFP fluorescence, 18 h; cells stimulated by added recombinant TGF-beta | Potency, µM (top dose mostly 46.1 µM), without a hit: top-dose activity, negative = inhibition, hits mostly inhibitors | 1,600 compounds, 3% hits; further: potency means the concentration at half of the fitted maximal effect; nearly all actives have a fitted effect of over 70% in size
The depositor's hits bear a star. This is a sample that favours compounds with a hit; in the whole collection about 2.2% have one here. Unless noted, the call rests on the fitted dose curve; in most records, active means well fitted curve in the direction sought with a large enough effect; inconclusive means small, poorly fitted or top-dose-only effect, or another doubt; inactive means no such curve, though single readings can be large; an effect the other way counts as inactive or inconclusive.

What do the screens show for `CSc1nn(Cc2ccccc2C)c(NC(C)=O)c1S(=O)(=O)c1ccc(C)cc1`?
TGFb SMAD3 inh: inconclusive; ATXN viability: inconclusive; ATXN2 expr inh: -21%; LDHA block: -1; IDH1 R132H inh: 1%; HepG2 tox-1: 3%

How did CN(C)c1ncnc2c1nnn2C1OC(CO)C(O)C1O (configuration not stated) do in these assays?
TGFb SMAD3 inh: 0.56µM*; ATXN viability: inconclusive; LDHA block: 1; IDH1 R132H inh: 16%; HepG2 tox-1: -68%; TGFb CAGA inh: 2.1µM*; HepG2 tox-2: inconclusive; TGFb CCL64 inh: inconclusive; TGFb COP inh: 20%

What do the screens show for `CC(=O)c1ccc2c(c1)N(Cc1ccc3ccccc3c1)C(=O)C(C)S2` (configuration not stated)?
TGFb SMAD3 inh: 7.9µM*; ATXN viability: inactive; ATXN2 expr inh: -20%; LDHA block: -5; HepG2 tox-1: -17%; TGFb CAGA inh: 21µM*; HepG2 tox-2: 4%; TGFb CCL64 inh: -11%; TGFb COP inh: 3%

What do the screens show for `CCOC(=O)N1CCC(c2cc(=O)n3[nH]c(-c4ccccc4)cc3n2)CC1`?
TGFb SMAD3 inh: inconclusive; ATXN viability: inactive; ATXN2 expr inh: 4%; LDHA block: 2; IDH1 R132H inh: 0%; HepG2 tox-1: -10%

Results for Cc1ncoc1C(=O)N1CCOc2ccc(CN3CCC(Oc4cccnc4)CC3)cc2C1 ?
ATXN viability: inactive

Results for CN(CCOc1ccc(Cl)cc1)C(=O)c1cccc(S(=O)(=O)N2CCN(c3ccc(F)cc3)CC2)c1 ?
TGFb SMAD3 inh: inconclusive; ATXN viability: inconclusive; ATXN2 expr inh: inconclusive; LDHA block: -4; IDH1 R132H inh: 0%; HepG2 tox-1: -3%

What do the screens show for `COc1ccc(C(NC(=O)CN2C(=O)NC3(CCc4ccccc43)C2=O)c2ccccc2)cc1` (configuration not stated)?
TGFb SMAD3 inh: inconclusive; ATXN viability: inconclusive; LDHA block: 1; IDH1 R132H inh: 0%; HepG2 tox-1: -9%; TGFb CAGA inh: inconclusive; HepG2 tox-2: -13%; TGFb CCL64 inh: -23%; TGFb COP inh: -10%

Results for O=C1CCCN1CCCNc1nc(NCc2ccccc2)nc2ccsc12 ?
TGFb SMAD3 inh: 3.2µM*; ATXN viability: inactive; ATXN2 expr inh: -9%; LDHA block: -8; HepG2 tox-1: -37%; TGFb CAGA inh: 2.9µM*; HepG2 tox-2: 7.3µM*; TGFb CCL64 inh: 5.2µM*; TGFb COP inh: 48%

Results for CNc1nc(NCc2ccc(C)cc2C)c2sccc2n1 ?
TGFb SMAD3 inh: 11µM*; ATXN viability: inconclusive; ATXN2 expr inh: inconclusive; LDHA block: -4; HepG2 tox-1: -7%; TGFb CAGA inh: 16µM*; HepG2 tox-2: inconclusive; TGFb CCL64 inh: inconclusive; TGFb COP inh: 68%

What do the screens show for `CCC(C)NS(=O)(=O)c1ccc(S(=O)(=O)N2CC=C(c3ccc(F)cc3)CC2)cc1` (configuration not stated)?
TGFb SMAD3 inh: 8.9µM*; ATXN viability: inactive; ATXN2 expr inh: -29%; LDHA block: -4; IDH1 R132H inh: -4%; HepG2 tox-1: -32%; TGFb CAGA inh: inconclusive; HepG2 tox-2: -16%; TGFb CCL64 inh: inconclusive; TGFb COP inh: 15%

Results for COc1ccc(CC(N)c2csc(Nc3ccccn3)n2)cc1 (configuration not stated) ?
TGFb SMAD3 inh: inconclusive; ATXN viability: inconclusive; ATXN2 expr inh: inconclusive; LDHA block: 1; HepG2 tox-1: -63%

What do the screens show for `CCOc1ccc(C(CN2CCOCC2)C(C)=O)cc1OC` (configuration not stated)?
TGFb SMAD3 inh: 2.5µM*; ATXN viability: inactive; ATXN2 expr inh: inconclusive; LDHA block: 2; HepG2 tox-1: -102%; TGFb CAGA inh: inconclusive; HepG2 tox-2: 16µM*; TGFb CCL64 inh: 16µM*; TGFb COP inh: inconclusive

Results for CCO[C@@H]1OC(C(=O)NCc2nc3ccccc3[nH]2)=C[C@H](C(C)(C)C)[C@H]1CCCO ?
TGFb SMAD3 inh: 1.6µM*; ATXN viability: inconclusive; ATXN2 expr inh: 4%; LDHA block: -2; IDH1 R132H inh: 29%; HepG2 tox-1: -5%; TGFb CAGA inh: inconclusive; HepG2 tox-2: 6%; TGFb CCL64 inh: inconclusive; TGFb COP inh: -25%

How did COc1ccc(OCc2ccc(C#N)cc2)c(C(=O)O)c1 do in these assays?
LDHA block: 1

Results for Cc1ccccc1C1N=C(Nc2nc3ccccc3o2)NC2=C1C(=O)CC(C)(C)C2 (configuration not stated) ?
LDHA block: -2

Results for COc1ccc(-c2csc(NC(=O)c3ccccc3NS(=O)(=O)c3ccc(C)cc3)n2)cc1 ?
TGFb SMAD3 inh: 3.5µM*; ATXN viability: inactive; ATXN2 expr inh: inconclusive; LDHA block: -4; IDH1 R132H inh: -5%; HepG2 tox-1: -44%; TGFb CAGA inh: 6.5µM*; HepG2 tox-2: 9.2µM*; TGFb CCL64 inh: 5.2µM*; TGFb COP inh: 46%

Screening data (PubChem)
